Screening results: PubChem, several laboratories
A selection: hits, their analogues and other compounds. The true share with any hit is near 1.4%.
3CLpro inhibitor: SARS-CoV 3CLpro protease inhibition. inhibition, % at 6 µM. hit rate 0.14% among 290,000. P0C6X7. AID 1706. recombinant SARS-CoV 3CLpro, quenched FRET peptide cleavage; in the data active means inhibition above about 12%
BJeLR lethal: kills HRASV12-expressing BJeLR cells; inhibition, % (no concentration beside the values); BJeLR (HRASV12) viability, CellTiter-Glo ATP luminescence, 48 h; hit rate 0.17% among 300,000; AID 1554; in the data active means inhibition above about 50%
Mtb hypoxia rep: reduces hypoxia-regulated biosensor signal in M. tuberculosis. M. tuberculosis hypoxia-regulated fluorescent reporter, fluorescence. fluorescence inhibition, % (test concentration not listed). hit rate 0.1% among 300,000; in the data active means fluorescence inhibition mostly above about 23%, no sharp cut-off; inactive means mostly below about 17%
PrPC TRFRET: cell surface PrPC inhibition, primary TR-FRET screen; inhibition, % at 13.8 µM; TR-FRET read-out; hit rate 0.43% among 370,000; AID 720596; in the data active means inhibition above about 24%
PrP 5UTR inh: suppresses PrP 5' UTR mRNA reporter expression | cell-based PrP 5' UTR mRNA reporter, plate reader | inhibition, % (concentration not given with the values) | hit rate 0.35% among 340,000; in the data active means inhibition above about 52%
RecA intein inh: inhibitors of M. tuberculosis RecA intein splicing | cell-free RecA intein splicing, fluorescence | inhibition, % (concentration not given with the values) | hit rate 0.75% among 290,000 | AID 2221; in the data active means inhibition above about 30%
PrPC TRFRET cf: confirmation of inhibitors of cell surface human prion protein. shares compounds with PrPC TRFRET. cell surface PrPC level, TR-FRET. hit rate 65% among 1,500. inhibition, % at 13.8 µM. AID 743200; in the data active means inhibition above about 25%
LD9 cytotox: LD9 cell cytotoxicity, PrPc inhibitor counter-screen. shares compounds with PrPC TRFRET. LD9 cells cytotoxicity, luminescence viability. inhibition, % at 13.8 µM. hit rate 29% among 1,500; in the data active means inhibition above about 9.5%
A number is an active result; - = inactive; . = no result given; ! = not active in a repeat.

SMILES	3CLpro inhibitor	BJeLR lethal	Mtb hypoxia rep	PrPC TRFRET	PrP 5UTR inh	RecA intein inh	PrPC TRFRET cf	LD9 cytotox
CC(C)CC(NC(=O)c1ccccc1)C(=O)NN=Cc1ccco1 (stereo not given)	.	.	-	.	.	.	.	.
O=C(O)CCC(=O)NNC(=O)COc1ccc(Cl)cc1Cl	-	-	-	-	-	-	.	.
COc1cccc2c(=O)c(C(=O)NCCc3ccccc3)c[nH]c12	.	.	-	24.6	-	.	-	-
COc1ccc(C(N)c2csc(NC(=O)Nc3ccccc3C(C)(C)C)n2)cc1 (stereo not given)	.	.	.	30	.	.	-	-
COc1ccc(C2/C(=C(\O)c3ccc4c(c3)OCCO4)C(=O)C(=O)N2Cc2cccnc2)cc1 (stereo not given)	-	-	-	-	-	-	.	.
C[C@@]12C(=O)N(c3cccc(F)c3)C(=O)N1[C@@H]1c3ccccc3OC[C@@H]1[C@H]2c1ccccc1	.	.	.	29	-	.	-	-
O=C(C1=C(O)C(=O)N(CCN2CCOCC2)C1c1cccc(Br)c1)c1cc2ccccc2o1 (stereo not given)	-	-	-	75	-	-	130	-
CC(=O)N1CCC(C(=O)NC2CCCc3c2cnn3-c2cc(F)cc(F)c2)CC1 (stereo not given)	-	-	-	85	-	-	-	-
Cc1cccc(NNC(=O)C(=O)NNc2cccc(C)c2)c1	-	-	-	29	-	-	-	-
CC(C)C(=O)N1CCN(c2ccc(NC(=O)c3ccc([N+](=O)[O-])o3)cc2Cl)CC1	-	.	.	35.5	-	.	-	98.0
CC(=NNC(=O)c1ccc2c(c1)OCO2)c1ccc(NC(=O)C(F)(F)F)cc1	.	.	-	.	.	.	.	.
Cc1cc2ccccc2n1CCNC(=O)COc1ccccc1	.	-	-	42	-	-	37	-
CC(C)c1ccccc1-n1c(SCC(=O)N2CCc3ccccc3C2)nc2ccccc2c1=O	-	-	-	33.9	-	-	36.3	35.0
COc1ccc(-c2cc(CNc3nc(NC(C)C)nc4cc(-c5ccccc5)sc34)on2)cc1	.	.	.	25.4	.	.	40.2	-
O=C(Nc1ccc(N2CCN(C(=O)c3ccccc3)CC2)cc1)c1ccc([N+](=O)[O-])o1	-	-	.	26.2	-	-	-	93.4
CC(C)(C)C(=O)/C(=C/c1ccncc1)n1cncn1	-	-	.	34	-	-	-	44
S=c1nc[nH]c2c1cnn2-c1ccccc1	-	-	-	36.3	-	-	43.2	-
CCOC(=O)CC(=O)CSc1ncnc2c1oc1ccccc12	-	-	-	57.8	-	-	-	-
O=C(CC1CC=CCCC(Cc2ccc(F)cc2)C(=O)OCC(c2ccccc2)NC1=O)NCCO (stereo not given)	.	.	-	.	.	.	.	.
O=C(COc1ccc2ccccc2c1Br)NC(=S)Nc1cccc(CO)c1	-	-	-	61.2	-	-	66.1	-
COc1cc2oc3ccc(C#Cc4ccc(N)cc4)cc3c(=O)c2cc1OC	.	-	-	26	-	-	33	10.0
O=C(NC(NC(=S)Nc1ccccc1Cl)C(Cl)(Cl)Cl)c1cccc(Cl)c1 (stereo not given)	-	-	-	25	-	-	40	11
O=C(O)c1ccccc1C(=O)c1cccc2c(F)cccc12	.	.	.	-	-	.	.	.
CO[C@H]([C@H](C)/C=C/N(C)C=O)[C@@H](C)C(O)CC[C@H](C)[C@H](O)[C@H](C)[C@H]1OC(=O)/C=C/C(C)=C/C[C@H](O)C[C@@H]2C=CC[C@@H](C[C@H](OC)[C@@]3(CO3)[C@@H](OC)C[C@@H](OC)[C@@H]1C)O2 (stereo not given in full)	.	.	.	26.5	.	.	-	24.5
CC(=O)OC1CC[C@@]2(C)C(=CCC3C4CCC(C5(C)OCCO5)[C@@]4(C)CCC32)C1 (stereo not given in full)	.	.	-	.	.	.	.	.
SMILES	3CLpro inhibitor	BJeLR lethal	Mtb hypoxia rep	PrPC TRFRET	PrP 5UTR inh	RecA intein inh	PrPC TRFRET cf	LD9 cytotox
COc1ccc2c(Cl)c(C(N)=O)sc2c1	-	-	.	78.6	-	-	99.5	-
CNc1ncc(C(=O)c2ccccc2)s1	-	-	-	-	-	-	.	.
Cc1ccc(NC(=O)C(=O)NN)cc1	-	-	-	-	-	.	.	.
CCN(CC)C(=O)CSc1nc(O)c(Cc2ccccc2)c(=O)n1-c1ccccc1	-	-	.	60	-	-	53	-
C=CCSc1nc(N)c(C#N)c(-c2ccccc2)c1C#N	-	-	-	51.1	-	-	-	-
CCC1C(=O)OCC1Cc1cncn1C (stereo not given)	.	.	-	.	.	.	.	.
Cc1cc(C)nc(SCc2ccc(C(=O)NN=Cc3ccco3)cc2)n1	.	.	-	.	.	.	.	.
COc1cc2nc(CN3CC=C(c4ccccc4)CC3)[nH]c(=O)c2cc1OC	.	-	-	24.5	-	.	47.0	25.1
CCOc1ccccc1OCCN1CCC(Cc2ccccc2)CC1	-	-	-	-	-	-	.	.
CC(=O)Nc1ccc(Br)c2ccccc12	-	-	-	-	-	-	.	.
CCCOc1ccc(/C(O)=C2\C(=O)C(=O)N(c3ccccn3)C2c2ccccc2F)cc1C (stereo not given)	-	-	-	44	-	-	89	-
N#Cc1ccc(CN2CCN(C(=O)c3cn(Cc4ccccc4)nc3-c3cccnc3)CC2)cc1	.	.	-	-	-	.	.	.
Cc1ccc(Cc2c(-c3ccco3)nc3c(C)cc(Br)cn23)cc1	.	.	.	37	.	.	56	-
CCN(CC)S(=O)(=O)c1cc(C(=O)Nc2cccnc2)ccc1Cl	-	-	-	-	-	-	.	.
O=C(NC1CCCC1)C(c1ccncc1)N(Cc1ccco1)C(=O)c1ccc(-c2ccccc2)[nH]1 (stereo not given)	-	-	-	-	-	-	.	.
CC=C(C)C(=O)NCCN1C2=NCC(Cc3ccc(O)cc3)N2CC1Cc1ccc(OC)cc1 (stereo not given)	.	.	-	.	.	.	.	.
CCOC(=O)C1=C(Cc2ccc(OC)cc2)C(=O)c2ccccc2C1=O	-	.	-	.	-	.	.	.
C=CCOC(=O)C1=C(C)NC(SCC(=O)N(CC)CC)=C(C#N)C1c1ccccc1 (stereo not given)	-	-	.	29	-	-	35	-
CCOC(=O)CSc1ccc2ccccc2n1	-	-	-	28.4	-	-	60.8	-
CC(CC(O)C1OC1(C)C)C1=C2CC(O)C3[C@@]4(C)CCC(=O)C(C)(C)C4CC[C@]3(C)[C@@]2(C)CC1 (stereo not given in full)	.	.	-	.	.	.	.	.
CC1CCc2sc(C(=O)Nc3ccc(C(N)=O)cc3)cc2C1 (stereo not given)	-	-	-	69.9	-	-	44.2	-
CCN(CC)S(=O)(=O)c1cc(C(=O)Nc2ccncc2)ccc1Cl	-	-	-	26	-	-	-	17
O=C(NN=Cc1cccnc1)c1ccc2ccccc2c1O	.	.	-	.	.	.	.	.
